Screening data (PubChem)
Sampled rows, rich in hits. Any-hit rate of the full collection: about 2.8%.
Pol beta inh: blocks human DNA polymerase beta activity. Potency, µM (top dose mostly 114 µM), actives largely listed as inhibitors. Pol beta primer extension/strand displacement, fluorescence kinetic. actives 1.3% (n = 340,000)
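Homogeneous kinetic assay of primer extension and strand displacement by 10 nM Pol beta, preincubated 15 min at room temperature with compound before 50 nM substrate (final) was added. Read at 0 and 10 min; four-parameter Hill fit.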
Pol iota inh: blocks human DNA polymerase iota activity; Q9UNA4; Pol iota fluorescent replication assay, 10 min; Potency, µM (titrated, usually from 115 µM), most hits filed as inhibitors; actives 1% (n = 390,000)
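Pol iota at 10 nM preincubated 15 min with compounds at room temperature; reaction started with fluorescent substrate, 50 nM final. Fluorescence read kinetically at 0 and 10 min; buffer-only wells as negative control.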
PI5P4Ka inh: inhibitors of human PI5P4K alpha. P48426. PI5P4Kalpha enzyme, ADP-Glo luminescence, 60 min; hits give low values. max response, %. actives 1.2% (n = 330,000). AID 652105; active = max response of -50% or lower; inconclusive = between -30% and -50%; inactive = -30% or higher; note: value at the top dose of about 77 µM
Target sequence (P48426 whole entry, looked up): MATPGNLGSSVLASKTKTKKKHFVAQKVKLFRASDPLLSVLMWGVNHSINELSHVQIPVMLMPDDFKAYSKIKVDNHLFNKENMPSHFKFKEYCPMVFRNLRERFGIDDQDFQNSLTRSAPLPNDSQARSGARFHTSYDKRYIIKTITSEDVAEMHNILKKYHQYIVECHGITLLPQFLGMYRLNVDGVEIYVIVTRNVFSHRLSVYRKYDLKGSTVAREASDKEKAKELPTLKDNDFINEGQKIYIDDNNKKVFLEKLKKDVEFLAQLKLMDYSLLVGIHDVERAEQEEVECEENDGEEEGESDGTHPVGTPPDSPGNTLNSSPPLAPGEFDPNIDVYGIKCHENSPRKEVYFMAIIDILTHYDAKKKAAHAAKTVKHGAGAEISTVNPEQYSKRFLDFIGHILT
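PI5P4Kalpha ADP-Glo assay; 5 microM ATP final; 60 min RT reaction; HEPES pH 7.4/EGTA/CHAPS, 5% DMSO; controls lacking substrate or enzyme; luminescent end-point.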
POLH inh: blocks human DNA polymerase eta activity; Q9Y253; recombinant Pol eta, fluorescent DNA replication assay; Potency, µM (series often up to 114 µM), hits mostly inhibitors; actives 1.2% (n = 390,000)
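Fluorescent replication assay: 50 nM final substrate added after a 15 min room-temperature compound preincubation with 10 nM enzyme. Signal taken at 0 min and again at 10 min.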
PI4K2A inh: blocks human PI4K2A kinase activity; purified PI4K2A, ADP-Glo luminescence, 1 h; hits give low values; activity change, negative = inhibition, % at 76.9 µM; actives 0.13% (n = 420,000); AID 1346378; in the data active = activity change below about -50%; inconclusive = mostly about -30% to -49%
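ADP-Glo luminescence measured ADP generated by PI4K2A enzyme (4 ug/mL before mixing) with 1.2 mM PI substrate (pre-mix) and 300 microM ATP (pre-mix). Tris pH7.5 buffer with MgCl2, Triton X-100; 1 h reaction at ambient temperature.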
POLK inh: inhibitors of human DNA polymerase kappa; Q9UBT6; actives 0.53% (n = 400,000); AID 588579; Potency, µM (titrated, usually from 107 µM), usual class: inhibitors; purified Pol kappa, fluorescent DNA synthesis assay, 10 min
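Fluorescent qHTS in 1536-well format: enzyme (10 nM) and compound sat 15 min at room temperature before 50 nM substrate (final) was added. Signal taken at 0 and 10 min; no-enzyme buffer wells were negative controls.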
Large screens that a line does not name were inactive. Unless noted, calls come from the whole dose curve; as a rule, active = well fitted inhibition curve with a large enough effect; inconclusive = small, poorly fitted or top-dose-only effect, or another doubt; inactive = no such curve, though single readings can be large or run the other way.

C(=Nc1cnc2ccccc2c1)c1cccnc1	none (no result: Pol beta inh, PI5P4Ka inh, POLH inh, PI4K2A inh)
COc1ccccc1NC(=O)c1ccc(COc2ccc(C)c(C)c2)o1	none (no result: PI5P4Ka inh)
O=C(COc1ccccc1[N+](=O)[O-])Nc1cccc(S(=O)(=O)NC2=NCCCCC2)c1	Pol iota inh 79µM, POLH inh 20µM (no result: Pol beta inh)
O=C(COc1ccccc1)N/N=C/c1ccc([N+](=O)[O-])o1	Pol iota inh inconclusive, PI5P4Ka inh -55.1, POLH inh inconclusive, POLK inh inconclusive
CNC(=O)c1c(NC(=O)c2ccc(S(=O)(=O)N3CCCC(C)C3)cc2)sc2c1CCC2 (stereo not drawn)	Pol beta inh inconclusive (no result: PI5P4Ka inh)
O=S1(=O)c2c(cccc2N2CC[C@@H](O)C2)O[C@@H]2CCN1C2	none (no result: Pol beta inh, Pol iota inh, PI5P4Ka inh, POLH inh, POLK inh)
OCCSc1nc(-c2ccccc2)nc2ccc(F)cc12	Pol beta inh inconclusive, Pol iota inh 79µM, POLK inh inconclusive
Cc1cc(C2C(C#N)=C(N)SC(N)=C2C#N)c(C)s1	Pol iota inh inconclusive, PI5P4Ka inh -56, POLH inh inconclusive
Fc1ccc(-n2ncc3c(N4CCN(c5ccccc5F)CC4)ncnc32)cc1	none (no result: PI5P4Ka inh)
Cc1ccc(OCC(=O)N/N=C/c2ccc([N+](=O)[O-])o2)cc1	none (no result: PI5P4Ka inh)
Cc1c(CCC(=O)N2CCC(C(=O)O)CC2)c(=O)oc2cc3oc4c(c3cc12)CCCC4	Pol beta inh 35µM
O=C(CN1CCN(Cc2ccccc2)CC1)N/N=C\C=C/c1ccco1	none
COc1ccc(C)cc1Nc1n[n+](-c2ccccc2)c(-c2c(OC)ccc3ccccc23)s1	PI5P4Ka inh -54 (no result: Pol beta inh)
O=C(O)c1ccc2c(c1)S(=O)(=O)c1cc(N3CCN(c4cnccn4)CC3)ccc1C2=O	PI5P4Ka inh -67, POLH inh inconclusive (no result: Pol beta inh, Pol iota inh, POLK inh)
Cc1c(-c2ccc(Cl)cc2)oc(=O)c2c(N)n(-c3ccccc3)nc12	Pol beta inh 13µM, POLH inh inconclusive
O=C1NC(=S)SC1=Cc1ccc(F)cc1	PI5P4Ka inh -71 (no result: Pol beta inh)
Cc1cc(C)c2nc(N3C(=O)C(O)=C(C(=O)c4ccco4)C3c3ccco3)sc2c1 (stereo not drawn)	Pol beta inh 40µM, Pol iota inh 35µM, PI5P4Ka inh -53, POLH inh inconclusive
CCn1ccc2cc(S(=O)(=O)N3CCCN(C(=O)NCC(C)C)CC3)ccc21	Pol beta inh inconclusive (no result: PI5P4Ka inh)
CCC(=O)O[C@]1(C(=O)CCl)[C@@H](C)CC2C3C[C@H](F)C4=CC(=O)C=CC4(C)[C@@]3(F)C(O)CC21C (stereo partly drawn)	none (no result: Pol beta inh, Pol iota inh, PI5P4Ka inh, POLH inh, PI4K2A inh)
CC(=O)N1CCc2c(sc(NC(=O)C3CC3)c2-c2nc3ccccc3s2)C1	POLH inh 25.1µM
COC(=O)C1=C[C@@H](C(=O)OC)C2C3=C(C(=O)[C@]2(C)NC(=O)c2ccccc2)[C@H](C)n2c(=O)n(-c4ccccc4)c(=O)n2[C@@H]3C1 (stereo partly drawn)	none (no result: Pol beta inh, PI5P4Ka inh, POLH inh, PI4K2A inh)
CCOC(=O)C1(C)CCN1C(=O)c1cccc(C#N)c1 (stereo not drawn)	none (no result: Pol beta inh, Pol iota inh, POLH inh, POLK inh)
C=CCc1ccc(OCc2ccc(C(=O)O)o2)c(OC)c1	Pol iota inh inconclusive, POLH inh 28.2µM
CC(C)C[C@H](NC(=O)C1CC(=O)N(c2ccc3c(c2)OCO3)C1)C(=O)NC1CCCC1 (stereo partly drawn)	POLH inh 89µM
